# High-throughput results (PubChem BioAssay)
# KDM4E inh = qHTS Assay for Inhibitors of Human Jumonji Domain Containing 2E (JMJD2E) | hit rate 1.6% among 230,000 | AID 2147, 2009 | JMJD2E catalytic domain, FDH-coupled NADH fluorescence (FDH is formaldehyde dehydrogenase) | Potency, µM (titrated, usually from 57.1 µM), without a hit: top-dose activity change, negative = inhibition, most hits filed as inhibitors;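 also: potency is read from the fitted curve at half-maximal effect; 0% = wells with enzyme and -100% = buffer wells without enzyme; nearly all actives have a fitted effect of over 50% in size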
# ALDH1A1 block = qHTS Assay for Inhibitors of Aldehyde Dehydrogenase 1 (ALDH1A1) | Aldehyde dehydrogenase 1A1 (Homo sapiens), P00352 | Purified ALDH1A1, NADH fluorescence, propionaldehyde substrate | Potency, µM (titrated, usually from 75.3 µM), inactives show at the top dose activity, negative = inhibition, usual class: inhibitors | hit rate 7.3% among 220,000 | AID 1030, 2008;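 also: potency is read from the fitted curve at half-maximal effect; plate controls were no enzyme wells and a reference inhibitor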
# Target sequence (P00352 whole entry, looked up): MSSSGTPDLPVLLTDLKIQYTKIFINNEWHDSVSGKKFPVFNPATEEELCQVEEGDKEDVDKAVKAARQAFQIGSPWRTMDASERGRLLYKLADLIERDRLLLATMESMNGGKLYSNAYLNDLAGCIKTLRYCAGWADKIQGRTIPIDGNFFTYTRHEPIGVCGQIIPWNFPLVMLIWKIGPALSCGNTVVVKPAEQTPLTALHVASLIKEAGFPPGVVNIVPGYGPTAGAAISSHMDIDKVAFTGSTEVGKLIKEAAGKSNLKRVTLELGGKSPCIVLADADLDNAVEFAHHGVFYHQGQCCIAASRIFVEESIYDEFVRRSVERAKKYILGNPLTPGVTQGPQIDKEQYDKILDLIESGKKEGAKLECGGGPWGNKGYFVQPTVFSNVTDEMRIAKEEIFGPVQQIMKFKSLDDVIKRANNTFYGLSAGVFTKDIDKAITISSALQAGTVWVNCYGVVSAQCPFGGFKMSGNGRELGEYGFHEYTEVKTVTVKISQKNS
# NPSR antag = qHTS Assay for Antagonists of the Neuropeptide S Receptor: cAMP Signal Transduction; Potency, µM (top dose mostly 38.3 µM), inactives show at the highest dose activity change, negative = inhibition, usual class: inhibitors; Q6W5P4; hit rate 1% among 220,000; CHO-NPSR cells, cAMP TR-FRET, antagonist mode; active = well fitted curve in the direction sought with a large enough effect; inconclusive = small, poorly fitted or top-dose-only effect, or another doubt; inactive = no such curve, though single readings can be large; an effect the other way counts as inactive or inconclusive; also: potency is read from the fitted curve at half-maximal effect; nearly all actives have a fitted effect of over 50% in size
# Sfp inh = qHTS Assay for Inhibitors of Bacillus subtilis Sfp phosphopantetheinyl transferase (PPTase); 4'-phosphopantetheinyl transferase ffp (Bacillus subtilis), Q9F4F7; Biochemical Sfp PPTase activity, qHTS; Potency, µM, for inactives: largest response in the series, negative = inhibition, usual class: inhibitors; hit rate 3.5% among 310,000; AID 1490, 2009; active = well fitted curve in the direction sought with a large enough effect; inconclusive = small, poorly fitted or top-dose-only effect, or another doubt; inactive = no such curve, though single readings can be large; an effect the other way counts as inactive or inconclusive;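 also: the enzyme is Sfp with the accession as filed and its product quenches rhodamine fluorescence; potency is read from the fitted curve at half-maximal effect; 0% = enzyme reaction without inhibitor and -100% = no enzyme wells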
#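 With Hepes-Na pH 7.6 buffer containing 10 mM MgCl2, Sfp (15 nM) modified BHQ-2-YbbR (12.5 uM) using rhodamine-CoA (5 uM). Two reads 30 minutes apart at 525/598 nm yielded each well's rate.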
# Coupling enz = qHTS Assay for Inhibitors of Fructose-1,6-bisphosphate Aldolase from Giardia Lamblia: Coupling assay counterscreen; coupling enzyme system counterscreen, AmpLite Red fluorescence; activity change, negative = inhibition, % at 58.2 µM, hits read low; hit rate 0.67% among 290,000; in the data active = activity change below about -30%
#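 Coupling enzymes only (glyceraldehyde-3-phosphate) + compound, at 57.5 uM final, 10 min RT; add substrate/coupling/AmpLite Red mix, 20 min RT; fluorescence ex 525/em 598 nm. Actives flag coupling-system interference.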
# RGS12 GoLoco inh = qHTS Assay for Inhibitors of RGS12 GoLoco Motif Activity (Red Fluorophore); Guanine nucleotide-binding protein G(i) subunit alpha-1 (Homo sapiens), P63096; Gai1:RGS12 GoLoco peptide FP, rhodamine, 10 min; Potency, µM (highest dose often 61.6 µM), inactives show at the top dose activity, negative = inhibition, usual class: inhibitors; hit rate 0.44% among 230,000; AID 880, 2007; active = well fitted inhibition curve with a large enough effect, not every such curve was filed as active; inactive = no such curve, though single readings can be large or run the other way; also: potency is read from the fitted curve at half-maximal effect; nearly all actives have a fitted effect of over 30% in size
# * marks the source's active call; other numbers are inactive results; ? = inconclusive; . = no result shown; [ ] = another dose, or the depositor's remark. Most compounds without a hit are left out; they make up all but 8.5% or so of the library. Unless noted, calls follow the shape of the dose curve; as a rule, active = well fitted inhibition curve with a large enough effect (not every such curve was filed as active); inconclusive = small, poorly fitted or top-dose-only effect, or another doubt; inactive = no such curve, though single readings can be large or run the other way. Unless noted, % is scaled to controls: 0 for no effect and ±100 for the full control effect.
SMILES,KDM4E inh,ALDH1A1 block,NPSR antag,Sfp inh,Coupling enz,RGS12 GoLoco inh
O=C(NCc1cccs1)c1ccc(CS(=O)Cc2cccc(Cl)c2)o1 (stereo not drawn),.,.,.,4.0%,1.6,.
Cc1ccc(C(=O)N(Cc2nc(-c3ccc(C)cc3)no2)C(C)C)cc1,-5.2%,-4.3%,0.7%[46.1 µM],9.6%,-0.3,2.4%
CC[n+]1c(/C=C/Nc2ccccc2)oc2ccc(OC)cc21,?,7.1%,-12.4%,4.7%,-5.7,84.6%
Fc1ccccc1NC(=S)NNc1ncc(C(F)(F)F)cc1Cl,-7.0%,2.24µM*,-1.7%[46.1 µM],3.5%,0.4,68.3%
COc1cc(/C=C2\SC(c3ccc(C)cc3)=NC2=O)cc(OC)c1OC,-8.2%,?,-21.4%[46.1 µM],?,-1.7,24.9%
N#CC(C#N)=C1c2cc(S(=O)(=O)NCCO)ccc2-c2ccc(S(=O)(=O)NCCO)cc21,-21.9%,.,-10.9%,56.2µM*,-26.6,2.8%
COc1ccc(C(=O)NC(=O)Nc2cc(C)ccn2)cc1,?,12.6µM*,-10.9%[46.1 µM],8.2%,-1.9,.
CC(C)COP(=O)(OCC(C)C)C(O)c1ccc(N(C)C)cc1 (stereo not drawn),-6.6%,.,11.9%,0.4%,0.2,-12.7%
Cc1cc(NS(=O)(=O)c2ccc(NC(=O)c3ccc([N+](=O)[O-])c(Cl)c3)cc2)no1,.,.,.,2.9%,.,.
Cn1c(SCC(=O)Nc2ccc3nc(SCC(=O)N4CCCC4)sc3c2)nnc1-c1ccc(N)cc1,2.0%,12.6µM*,-13.5%[46.1 µM],-27.9%,0.5,7.4%
Cc1ccc(S(=O)(=O)NNC(=O)C(=O)NNS(=O)(=O)c2ccc(C)cc2)cc1,6.8%,-5.8%,7.4%,27.7%,7.4,5.0%
CSc1ncccc1C(=O)N1CCCC(N2CCN(c3ccccc3F)CC2)C1 (stereo not drawn),.,.,.,14.0%,.,.
O=S(=O)(NC(=S)c1ccccc1)c1ccc(F)cc1,.,.,.,-2.9%,11.3,.
COc1ccccc1NC(=O)C1=C(C)Nc2nc(CCCO)nn2C1c1ccc2c(c1)OCO2 (stereo not drawn),-1.2%,14.1µM*,-6.8%[46.1 µM],12.3%,7.5,17.2%
CC(c1ccccc1)C1OCC(C[N+]2(C)CCCCC2)O1 (stereo not drawn),-5.6%,-3.2%,17.7%,6.1%,1.0,10µM*
C[C@@](N)(Cc1ccc(O)c(O)c1)C(=O)O,7.94µM*,-10.0%,.,?,-10.9,-6.7%
Cc1nc(N[C@@H](Cc2ccccc2)C(=O)O)c2oc3ccccc3c2n1,-4.6%,17.8µM*,-4.6%[46.1 µM],15.3%,15.3,-3.3%
Cc1cc(=O)n2nc(N3CCC(C(=O)NCc4cccc(Cl)c4)CC3)sc2n1,.,.,.,15.2%,.,.
COc1ccc(Br)cc1CNC(=O)C1CCN(S(=O)(=O)N2CCCCC2)CC1,-0.7%,12.6µM*,-7.1%[46.1 µM],-13.2%,2.7,11.3%
Oc1c(C(c2ccc(Cl)cc2)N2CCCC2)cc(Cl)c2cccnc12 (stereo not drawn),?,14.1µM*,-57.0%,-69.8%,-6.6,8.5%
COc1cccc(-n2c([S-])c(C(=O)Nc3ccc(C(F)(F)F)cc3)[n+]3ccccc23)c1,?,?,-35.4%,2.0%,-6.2,5.3%
CCOC(=O)c1c(N)sn(-c2ccccc2C)c1=S,-17.9%,3.55µM*,-3.5%[46.1 µM],17.8µM*,2.3,-14.1%
CC(/C=C\C=C\c1ccccc1)=N\NC(=O)c1cncc(Br)c1,-22.3%,22.4µM*,-44.0%,-30.1%,-1.4,29.0%
CSc1nnc(-c2cccc(NC(=O)c3ccccc3)c2)n1C,-0.7%,.,12.5%,0.8%,0.4,-1.4%
N#Cc1ccccc1NC(=O)CSc1cn[nH]n1,.,.,.,7.1%,3.3,.
SMILES,KDM4E inh,ALDH1A1 block,NPSR antag,Sfp inh,Coupling enz,RGS12 GoLoco inh
Cc1cccc(NC(=O)CN2C(=O)S/C(=C\c3ccc(-c4cccc(C(=O)O)c4C)o3)C2=O)c1,?,-9.8%,-50.6%,-16.7%,5.1,12.2%
Cc1ccc(-n2c(C)cc(=O)cc2C)c(C)c1,5.0%,6.8%,?,-7.9%,4.6,0.0%
Cc1noc(C)c1C(=O)Nc1sc(C)c(-c2ccccc2)c1C#N,1.2%,10µM*,-8.4%[46.1 µM],-16.6%,-2.7,62.7%
COCCNc1c2c(nc3c(-c4ccccc4)c(C)nn13)CCCC2,-27.6%,-9.4%,-19.8%[46.1 µM],-8.3%,-1.4,4.6%
COC(=O)C1=C(C)N=c2s/c(=C/c3ccoc3)c(=O)n2C1c1ccccc1 (stereo not drawn),-6.0%,-6.2%,?,79.4µM*,0.2,68.2%
Cc1ccc(-c2nn3nnnc3c3ccccc23)cc1C,2.8%,7.08µM*,-16.5%[46.1 µM],2.1%,-0.2,-8.0%
c1cc(NC2CC2)nc(-c2ccoc2)n1,.,?,.,79.4µM*,-4.0,-21.0%
CCCc1cc(-c2n[nH]c(C)c2-c2ccc(C(=O)OCC)o2)c(O)cc1O,?,-13.5%,?,0.3%,-33.7*,18.1%
CN(C)c1ccc(NC(=O)c2cccc(N3C(=O)CCC3=O)c2)cc1,-29.4%,18.9µM*,?,-2.6%,-5.4,-31.0%
CCn1c2ccccc2c2nnc(SCC(=O)N3CC(C)OC(C)C3)nc21 (stereo not drawn),-2.7%,20µM*,5.5%[46.1 µM],-15.5%,0.3,12.0%
Cc1cccc(-c2ccc(C=Nc3c(C)n(C)n(-c4ccccc4)c3=O)o2)c1,-17.7%,11.2µM*,-23.9%[46.1 µM],-22.0%,0.0,6.5%
O=[N+]([O-])c1cccc(Cl)c1NCCNS(=O)(=O)c1ccc(Cl)cc1,1.2%,?,5.1%,-0.7%,-1.4,-5.6%
CCOC(=O)c1cc(C#N)c(SCC(=O)c2cc(C#N)c(SC)nc2C)nc1C,-3.4%,?,?,15.8µM*,4.0,51.1%
CCOc1ccccc1N1CCN(C2=C(NS(=O)(=O)c3cccs3)C(=O)c3ccccc3C2=O)CC1,-16.3%,10µM*,-15.2%[46.1 µM],?,-25.6,-8.3%
Cc1nn(Cc2ccc(C(=O)NC(C)(C)C)o2)c(C)c1Br,-1.3%,?,0.1%[46.1 µM],56.2µM*,1.3,3.9%
CCCn1c(=O)c2ccccc2n2c(SCc3cc(=O)oc4ccc5ccccc5c34)nnc12,?,?,-4.5%,-14.4%,1.1,9.8%
CC(C)c1ccc(NC(=S)NN(c2ccccc2)c2ccccc2)cc1,2.4%,14.1µM*,-29.5%,-12.4%,-6.3,21.2%
